In the library only some 7.3% were active in any assay of this set; here they are far more common.
Vaccinia Venus – inhibitors of vaccinia virus (Venus reporter). 330,000 compounds, 0.46% hits. Potency, µM (doses to about 36.5 µM), for inactives: at the top dose activity change, negative = inhibition, most hits filed as inhibitors. Vaccinia virus Venus reporter expression, fluorescence; calls by dose curve; tested in A549 cells; note: potency is the fitted concentration of half-maximal effect; nearly all actives have a fitted effect of over 30% in size
HCMV antiviral – human cytomegalovirus inhibition; HFF cells, HCMV-luciferase reporter, 72 h; hits give low values; activity change, negative = inhibition, % at 57.5 µM; 410,000 compounds, 4.5% hits; AID 1259415; in the data active = activity change below about -60%; inconclusive = no clear call, values can overlap the other calls; inactive = above about -39%
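Screen run at 2 compound doses on HFFs infected with reporter HCMV, MOI 1 PFU/cell. Luciferase activity from cell lysates at 72 h post infection gave inhibition relative to buffer-only and Salinomycin wells.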
FMDV inh – antivirals against foot and mouth disease virus | FMDV antiviral cell-based qHTS | Potency, µM (series often up to 57.9 µM), for inactives: at the top dose activity change, negative = inhibition, hits mostly inhibitors | 410,000 compounds, 1.2% hits; calls by dose curve; tested in HEK293T cells; note: read-out not given here; potency is the fitted concentration of half-maximal effect; nearly all actives have a fitted effect of over 45% in size
HCV inhibitor – HCV inhibition. Huh7.5.1 HCVcc-Cre infection, luciferase reporter, 44 h. Potency, µM (highest dose often 41.8 µM), for inactives: at the top dose activity change, negative = inhibition, most hits filed as inhibitors. 340,000 compounds, 3.4% hits. AID 651820; active = well fitted inhibition curve with a large enough effect; inconclusive = small, poorly fitted or top-dose-only effect, or another doubt; inactive = no such curve, though single readings can be large or run the other way; note: potency is the fitted concentration of half-maximal effect
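Compounds are dispensed onto cells plated 4 h earlier at 1,000 per well, with HCVcc-Cre virus (about 0.5 moi) added next. Following 44 h of culture, luminescent signal is measured for 15 sec after 15 min with substrate at room temperature.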
Vaccinia mCherry – vaccinia inhibition (mCherry reporter); Vaccinia virus mCherry reporter infection, fluorescence; 310,000 compounds, 0.63% hits; AID 720579; Potency, µM (doses to about 36.5 µM), inactives show top-dose activity change, negative = inhibition, actives largely listed as inhibitors; calls by dose curve; tested in A549 cells; note: potency is the fitted concentration of half-maximal effect; nearly all actives have a fitted effect of over 35% in size
The depositor's hits bear a star; i = inactive; ? = inconclusive; · = not tested or not shown; + = active, no number; ! = a repeat was not active. % is set by controls: 0 for no effect and ±100 for the full control effect.

SMILES	Vaccinia Venus	HCMV antiviral	FMDV inh	HCV inhibitor	Vaccinia mCherry
COc1ccc2c(c1)oc(=O)c1c3ccccc3[nH]c21	·	-21.4	0.2%	3.55µM*	·
O=C(C[n+]1ccncc1)c1cccc2ccccc12	6.0%	·	·	·	-9.0%
CCn1c(-c2ccccc2)c(C(=O)CCl)c2ccccc21	-18.3%	-99.6*	17.8µM*	8.91µM*	-15.5%
OCCN1CCN(c2nc(-c3ccccc3O)nc3ccccc23)CC1	?	37.7	-17.3%	22.4µM*	?
COc1cccc(NC(=O)c2ccc3c(c2)N(C)CCS3)c1	-22.7%	-37.5	12.5%	10µM*	?
Cc1ccc(C(=O)N/N=C/c2cc(Br)ccc2O)cn1	·	-102.3*	16.5%	?	·
COC(=O)[C@@H](NC(=O)C1CCCN(c2nc(C)c3ccc(C)cc3n2)C1)C(C)C (stereo partly specified)	-3.5%	·	-11.9%	·	-12.3%
O=c1c2ccccc2nc(SCc2ccccc2)n1Cc1ccco1	·	-32.3	?	?	·
O=C1C=C(C2OC(CO)C(O)C2O)C(=O)N1 (stereo unspecified)	1.3%	-15.7	39.8µM*	0.2%	-3.6%
CCOC(=O)c1c(NC(=O)CSc2cn(CCNC(=O)c3c(F)cccc3F)c3ccccc23)sc2c1CCC2	-5.6%	-6.0	-15.7%	·	-14.7%
CC(=O)Nc1ccc(S(=O)(=O)N(C)c2ccc(OCC(=O)NCCc3ccccc3F)cc2)cc1	·	-61.6*	?	?	·
COC(=O)c1ccc(NC(=O)CN(Cc2ccccc2)S(=O)(=O)c2ccc(Cl)cc2)cc1	-12.8%	-23.7	?	·	-20.8%
CSc1nc(Cl)cc(=O)[nH]1	-6.0%	-39.4	-2.2%	2.5%	i
COC(=O)C1=C(C)N(Cc2ccccc2)C(=NCc2cccc(C(F)(F)F)c2)N[C@H]1c1cccc(F)c1	12.6µM*	-98.4*	39.8µM*	?	?
CCCCN(CC)CCCn1cnc2c([nH]c3ccc(Cl)cc32)c1=O	-1.6%	-4.3	-8.5%	·	0.9%
COc1cc([C@@H]2c3cc4c(cc3[C@H](OC(C)=O)[C@H]3COC(=O)[C@@H]23)OCO4)cc(OC)c1OC	-24.8%	·	·	·	?
CNc1nc(C(=O)O)nc(N2CCOCC2)n1	-1.5%	-104.6*	1.8%	24.7%	-9.0%
CC(=O)Nc1ccc(S(=O)(=O)N(C)CC(=O)OCC(=O)c2ccc[nH]2)cc1	-7.9%	17.2	-17.0%	27.8%	i
C[C@H](NC(=O)c1nc[nH]c1C(=O)N[C@@H](Cc1ccccc1)C(=O)OC(C)(C)C)C(=O)OC(C)(C)C	?	34.4	-15.0%	11.2µM*	?
Cc1nc2cc(NC(=O)c3ccc(Br)s3)ccc2s1	·	?	-35.1%	11.2µM*	·
Cc1sc2ncnc(N3CCC(C(=O)NNC(=O)COc4cccc(C(F)(F)F)c4)CC3)c2c1C	-14.8%	-1.6	25.1µM*	-10.4%	i
CC(C)CNc1cccc2c1S(=O)(=O)N(Cc1cccc(F)c1)[C@@H](C)[C@H](c1ccccc1)O2	·	-23.9	·	·	·
COc1cccc(C(=O)Nc2ccc(C(=O)c3ccccc3)cc2)c1	·	?	-11.5%	10µM*	·
COc1ccc(-c2nc(C)c(CCNC(=O)C(=O)Nc3ccccc3F)s2)cc1	?	9.1	-29.4%	·	?
CCSc1ncc(Cl)c(C(=O)N(Cc2ccccc2)c2ccc(OC)cc2)n1	-15.7%	-75.4*	?	·	-11.6%
SMILES	Vaccinia Venus	HCMV antiviral	FMDV inh	HCV inhibitor	Vaccinia mCherry
COc1ccc(NC(=O)c2cccc3c2C(=O)c2ccc(-c4ccc(F)cc4OCc4ccccc4)cc2S3(=O)=O)cc1	?	-64.3*	-2.4%	-5.7%	-17.1%
CCn1c(CCC(=O)Nc2cc(F)ccc2C)nc2cc(S(=O)(=O)N(C)C)ccc21	·	-8.5	-13.5%	?	·
Cc1sc2nc(SCC(=O)Nc3c(C)n(C)n(-c4ccccc4)c3=O)n(C)c(=O)c2c1C	·	-9.9	-12.5%	-25.4%	·
O=C(Nc1c(C(=O)c2ccccc2)oc2ccccc12)c1cc(-c2ccccc2O)n[nH]1	?	1.8	-26.9%	-19.9%	?
COc1ccccc1-c1noc(-c2ccc(NC(C)C)c([N+](=O)[O-])c2)n1	-10.1%	51.7	8.0%	·	-18.3%
CCOc1ccc(NC(=O)CCS(=O)(=O)c2cccc3nonc23)cc1	2.2%	9.6	-22.6%	·	-6.6%
CC(=O)N1[C@@H]2Cn3c(ccc(-c4ccccc4F)c3=O)[C@H]1[C@@H](C(=O)N1CCOCC1)[C@@H]2CO	·	-19.2	·	·	·
COc1ccc(N/C=C2\C(=O)CCc3c2oc2cc(Cl)c(O)c(Cl)c32)cc1	·	-61.9*	-24.4%	-7.9%	·
CCOC(=O)C1CCN(C(=O)c2ccc(C)o2)CC1	-5.6%	?	-7.0%	6.4%	-21.0%
CC(C)CNC(=O)c1cc2nc(C3CC3)cc(C(F)(F)F)n2n1	·	-18.6	12.8%	7.94µM*	·
O=C(COC(=O)c1c2c(nc3ccccc13)CCN(Cc1ccccc1)C2)Nc1c(F)cccc1F	-18.5%	-96.3*	-14.5%	?	?
